Bioassay records as filed in PubChem BioAssay.
APOBEC3G inh: inhibitors of human APOBEC3G DNA deaminase; Q9HC16; recombinant A3G, ssDNA deamination FAM/TAMRA fluorescence; inhibition, % at 20 µM; 330,000 tested, 0.28% active;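 active = inhibition of at least 40% at 20 µM, with no more than 30% in the related APOBEC3A deaminase screen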
Target sequence (Q9HC16 whole entry, looked up): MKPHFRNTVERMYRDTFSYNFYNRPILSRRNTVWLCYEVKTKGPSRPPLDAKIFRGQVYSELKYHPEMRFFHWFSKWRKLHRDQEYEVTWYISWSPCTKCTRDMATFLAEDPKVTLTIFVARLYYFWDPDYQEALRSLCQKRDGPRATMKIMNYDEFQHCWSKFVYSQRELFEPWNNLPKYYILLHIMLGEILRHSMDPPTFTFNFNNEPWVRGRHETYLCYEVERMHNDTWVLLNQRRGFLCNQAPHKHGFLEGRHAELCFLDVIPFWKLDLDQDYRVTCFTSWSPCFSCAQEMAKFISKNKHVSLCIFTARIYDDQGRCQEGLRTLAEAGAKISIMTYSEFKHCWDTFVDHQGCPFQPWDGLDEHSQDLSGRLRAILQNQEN
APOBEC3A inh: inhibitors of human APOBEC3A DNA deaminase; inhibition, % at 20 µM; P31941; recombinant A3A, FAM/TAMRA ssDNA deamination fluorescence; 330,000 tested, 0.41% active;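 active = at least 40% inhibition at 20 µM here, with at most 30% in a related deaminase screen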
Target sequence (P31941 whole entry, looked up): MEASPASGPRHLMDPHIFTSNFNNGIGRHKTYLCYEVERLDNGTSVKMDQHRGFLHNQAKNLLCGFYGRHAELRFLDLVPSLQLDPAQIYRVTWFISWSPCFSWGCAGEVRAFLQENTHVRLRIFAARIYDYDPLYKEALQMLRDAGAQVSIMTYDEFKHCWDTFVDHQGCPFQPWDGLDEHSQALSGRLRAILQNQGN
MLLE-PAM2 inh: blocks PAM2 peptide binding to the PABP1 MLLE domain | P11940 | GST-MLLE / FITC-PAM2 fluorescence polarization | inhibition, % at 20 µM | 360,000 tested, 0.36% active | AID 588489; in the data active = inhibition above about 35%, passing the limit was not always enough
PABP polyA inh: blocks human PABP binding to poly(A) RNA. P11940. fluorescence polarization. calls only at 35 µM. 290,000 tested, 1% active. AID 2014;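 note: calls also rest on retests at 20 µM and on dose response follow-up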
PHOSPHO1 inh: inhibitors of human PHOSPHO1 phosphatase. inhibition, % at 13.3 µM. 290,000 tested, 1.1% active. recombinant PHOSPHO1, absorbance phosphatase assay; in the data active = inhibition above about 60%
eIF4H inh: inhibitors of RNA binding by human eIF4H | inhibition, % at 35 µM | eIF4H fluorescence polarization binding assay | 290,000 tested, 0.94% active;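 note: calls also rest on retests at 20 µM and on dose response follow-up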
A number is an active result. Most compounds without a hit are left out; they make up all but 2.6% or so of the library. Unless noted, the rule behind the calls is not given here.

How did CCC1(c2ccccc2)NC(=O)N(CC(=O)Nc2ccccc2N2CCCC2)C1=O (stereo not given) do in these assays?
APOBEC3G inh: inactive; APOBEC3A inh: inactive; MLLE-PAM2 inh: inactive

Results for CCc1nc2ccc(C(=O)Nc3cccc(OC)c3)cn2c1N(CC)CCOC ?
MLLE-PAM2 inh: inactive

What do the screens show for `COc1ccc(COc2cc(-c3cccc(OC)c3)nc3ccc(NC(=O)c4ccccc4)cc23)cc1`?
APOBEC3G inh: inactive; APOBEC3A inh: inactive; MLLE-PAM2 inh: inactive; PABP polyA inh: inactive; PHOSPHO1 inh: inactive; eIF4H inh: inactive

What do the screens show for `COC(=O)c1cc(Br)c(N)cc1OC`?
APOBEC3G inh: inactive; APOBEC3A inh: inactive; MLLE-PAM2 inh: inactive; PABP polyA inh: inactive; PHOSPHO1 inh: 61; eIF4H inh: inactive

What do the screens show for `CCCC(=O)Nc1nc(C)c(-c2csc(Nc3ccc(Cl)cc3)n2)s1`?
APOBEC3G inh: inactive; APOBEC3A inh: inactive; MLLE-PAM2 inh: inactive; PABP polyA inh: inactive; PHOSPHO1 inh: inactive; eIF4H inh: inactive

Results for CCOC(=O)C1=C(C)N(C)C(=O)NC1c1cc2c(cc1[N+](=O)[O-])OCO2 (stereo not given) ?
APOBEC3G inh: inactive; APOBEC3A inh: inactive; MLLE-PAM2 inh: inactive; PABP polyA inh: active; PHOSPHO1 inh: inactive; eIF4H inh: 93

Results for CN1Cc2c(N3CCOCC3)nc(SCc3ccccc3)c(C#N)c2CC1(C)C ?
APOBEC3G inh: inactive; APOBEC3A inh: inactive; MLLE-PAM2 inh: 40; PABP polyA inh: inconclusive; PHOSPHO1 inh: 80; eIF4H inh: inconclusive

Results for Cc1nn(-c2ccccc2)c(Cl)c1/C=C1\SC(=S)N(CCCCCC(=O)O)C1=O ?
APOBEC3G inh: inactive; APOBEC3A inh: inactive; MLLE-PAM2 inh: inactive; PABP polyA inh: inactive; PHOSPHO1 inh: inactive; eIF4H inh: inactive

How did C=CCn1c(C)cc(-c2csc(N)n2)c1C do in these assays?
APOBEC3G inh: inactive; APOBEC3A inh: inactive; MLLE-PAM2 inh: inactive; PABP polyA inh: inconclusive; PHOSPHO1 inh: 98; eIF4H inh: inconclusive

What do the screens show for `CC(C)Oc1ccc(S(=O)(=O)N2CCOCC2)cc1NC(=O)CC1CCCC1`?
APOBEC3G inh: inactive; APOBEC3A inh: inactive; MLLE-PAM2 inh: inactive

What do the screens show for `COC(=O)c1c(NC2=NS(=O)(=O)c3ccccc32)sc2c1CCC(C(C)(C)C)C2` (stereo not given)?
MLLE-PAM2 inh: inactive

What do the screens show for `CC(C)(C)OC(=O)NN1CC(=O)N2Cc3[nH]c4ccccc4c3C[C@H]2C1=O`?
APOBEC3G inh: inactive; APOBEC3A inh: inactive; MLLE-PAM2 inh: inactive; PABP polyA inh: inactive; PHOSPHO1 inh: inactive; eIF4H inh: inactive

How did C=CCOc1cccn2c(N(C)C(=O)c3ccc(OC)cc3)c(CC)nc12 do in these assays?
MLLE-PAM2 inh: inactive

Results for O=C1NC(c2ccccc2)(C(F)(F)F)SC2=CCCCCN12 (stereo not given) ?
APOBEC3G inh: inactive; APOBEC3A inh: inactive; MLLE-PAM2 inh: 42.3; PABP polyA inh: inactive; PHOSPHO1 inh: inactive; eIF4H inh: inactive

Results for COc1cc(C(=O)OCC(=O)N2CCC(Cc3ccccc3)CC2)cc(OC)c1OC ?
APOBEC3G inh: inactive; APOBEC3A inh: inactive; MLLE-PAM2 inh: inactive

What do the screens show for `Cc1nn(CC(=O)Nc2cccnc2)c(=O)c2ccccc12`?
APOBEC3G inh: inactive; APOBEC3A inh: inactive; MLLE-PAM2 inh: inactive; PABP polyA inh: inactive; PHOSPHO1 inh: 63.2; eIF4H inh: inactive

What do the screens show for `COCCCn1c(-c2ccco2)nc2ccccc2c1=O`?
APOBEC3G inh: inactive; APOBEC3A inh: inactive; MLLE-PAM2 inh: inactive; PABP polyA inh: inactive; PHOSPHO1 inh: inactive; eIF4H inh: inactive

How did CS(=O)(=O)N(CC(=O)N1CCN(c2ccccc2)CC1)c1cccc(Br)c1 do in these assays?
APOBEC3G inh: inactive; APOBEC3A inh: inactive; MLLE-PAM2 inh: inactive; PABP polyA inh: inactive; PHOSPHO1 inh: 98; eIF4H inh: inactive

Results for Cc1cc(S(=O)(=O)Nc2ncnc3sccc23)ccc1F ?
MLLE-PAM2 inh: inactive

How did Fc1c(F)c(F)c(N=Cc2ccc3ncccc3c2)c(F)c1F do in these assays?
APOBEC3G inh: inactive; APOBEC3A inh: inactive; MLLE-PAM2 inh: inactive; PABP polyA inh: active; PHOSPHO1 inh: inactive; eIF4H inh: 0.6

Results for c1ccc(CC2CCN(C3=Nc4cccc5cccc3c45)CC2)cc1 ?
APOBEC3G inh: inactive; APOBEC3A inh: inactive; MLLE-PAM2 inh: inactive; PABP polyA inh: inactive; PHOSPHO1 inh: inactive; eIF4H inh: 92

Results for O=C(CN1CCCC1)Nc1ccc2c(c1)CCC2 ?
APOBEC3G inh: inactive; APOBEC3A inh: inactive; MLLE-PAM2 inh: inactive; PABP polyA inh: inactive; PHOSPHO1 inh: inactive; eIF4H inh: inactive

What do the screens show for `COc1cccc(/C=C2\SC(=S)N(CCCC(=O)NC3=NCCS3)C2=O)c1`?
APOBEC3G inh: inactive; APOBEC3A inh: inactive; MLLE-PAM2 inh: inactive; PABP polyA inh: active; PHOSPHO1 inh: inactive; eIF4H inh: inactive

What do the screens show for `C#Cc1ccc(C(=O)NCc2ccc(N3CCCC3=O)cc2)cc1`?
APOBEC3G inh: inactive; APOBEC3A inh: inactive; MLLE-PAM2 inh: inactive; PABP polyA inh: active; PHOSPHO1 inh: inactive; eIF4H inh: inactive

How did CC(c1ccccc1)C(Cc1nc2ccccc2[nH]1)c1nc2ccccc2[nH]1 (stereo not given) do in these assays?
APOBEC3G inh: inactive; APOBEC3A inh: inactive; PABP polyA inh: inactive; PHOSPHO1 inh: inactive; eIF4H inh: inactive

How did CSc1nnc(NC(=O)CCc2ccccc2)s1 do in these assays?
APOBEC3G inh: inactive; APOBEC3A inh: inactive; MLLE-PAM2 inh: inactive; PABP polyA inh: inactive; PHOSPHO1 inh: 82; eIF4H inh: inactive

Results for CCOC(=O)C1CCN(C2CCN(C(=O)c3oc4c(C)c(C)ccc4c3C)CC2)CC1 ?
APOBEC3G inh: inactive; APOBEC3A inh: inactive; MLLE-PAM2 inh: inactive; PABP polyA inh: inactive; PHOSPHO1 inh: inactive; eIF4H inh: inactive

How did CC(C)CC1NC(=O)c2cc3ccccc3cc2-n2c1nc1ccc(Cl)cc1c2=O (stereo not given) do in these assays?
MLLE-PAM2 inh: inactive

How did COc1ccccc1CNC(=O)C(C)n1cccc1C(=O)c1ccccc1 (stereo not given) do in these assays?
APOBEC3G inh: inactive; APOBEC3A inh: inactive; MLLE-PAM2 inh: inactive; PHOSPHO1 inh: 64.0

What do the screens show for `CCN=c1scc(C)n1/N=C/c1ccc(O)c(O)c1O`?
APOBEC3G inh: inactive; APOBEC3A inh: inactive; MLLE-PAM2 inh: inactive; PABP polyA inh: active; PHOSPHO1 inh: inactive; eIF4H inh: 82

What do the screens show for `COc1ccc(-c2n[nH]c(=S)n2C2CCCCC2)cc1`?
APOBEC3G inh: inactive; APOBEC3A inh: inactive; MLLE-PAM2 inh: inactive; PABP polyA inh: inactive; PHOSPHO1 inh: 100; eIF4H inh: inactive

Results for O=C(c1cc([N+](=O)[O-])[nH]n1)N1CCSCC1 ?
APOBEC3G inh: inactive; APOBEC3A inh: inactive; MLLE-PAM2 inh: inactive; PABP polyA inh: inactive; PHOSPHO1 inh: inactive; eIF4H inh: inactive

What do the screens show for `Cc1cc(=O)oc2c(C)c(OC(C)C(=O)NCCCN3CCOCC3)ccc12` (stereo not given)?
APOBEC3G inh: inactive; APOBEC3A inh: inactive; MLLE-PAM2 inh: inactive; PHOSPHO1 inh: 64.0
